Screens from PubChem.
This is a sample that favours compounds with a hit; in the whole collection about 1.1% have one here.
PTHR1 ag – agonists of human PTHR1 parathyroid hormone receptor | Q03431 | HEK293 GP2 PTHR1 cells, GloSensor cAMP luminescence, 1 h | Potency, µM (titrated, usually from 115 µM), actives largely listed as activators | 410,000 compounds, 0.075% hits | AID 743266; note: nearly all actives have a fitted effect of over 55% in size
Target sequence (Q03431 whole entry, looked up): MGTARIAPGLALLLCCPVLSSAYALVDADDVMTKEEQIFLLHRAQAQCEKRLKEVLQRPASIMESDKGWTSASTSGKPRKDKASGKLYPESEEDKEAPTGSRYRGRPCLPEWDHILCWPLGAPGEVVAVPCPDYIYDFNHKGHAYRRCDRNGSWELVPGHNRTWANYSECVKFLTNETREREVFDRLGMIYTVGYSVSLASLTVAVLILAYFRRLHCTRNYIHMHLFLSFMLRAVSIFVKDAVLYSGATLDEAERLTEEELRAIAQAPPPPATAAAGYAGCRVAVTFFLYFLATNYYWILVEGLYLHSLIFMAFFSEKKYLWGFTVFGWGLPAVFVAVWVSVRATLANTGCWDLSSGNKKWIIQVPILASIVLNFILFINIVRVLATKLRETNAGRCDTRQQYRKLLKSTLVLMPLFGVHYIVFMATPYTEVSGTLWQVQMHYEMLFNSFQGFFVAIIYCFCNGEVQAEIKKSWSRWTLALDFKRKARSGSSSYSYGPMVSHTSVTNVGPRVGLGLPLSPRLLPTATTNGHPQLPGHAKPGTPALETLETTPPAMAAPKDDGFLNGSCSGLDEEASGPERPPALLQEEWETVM
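HEK-293-derived GP2 cells expressing PTHR1 and a GloSensor cAMP reporter, 3,000/well, plated overnight, given luciferin plus IBMX (each 0.5 mM as added) for 1 h at 37 °C, then compound for 1 h at 37 °C. Luminescence was read after 15 min at room temperature.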
p53 reactivation – re-activators of mutant p53 | 320,000 compounds, 0.063% hits | H1299 p53-A138V BP100-luciferase reporter, luminescence, 24 h | Potency, µM (titrated, usually from 92.2 µM), usual class: activators; note: nearly all actives have a fitted effect of over 45% in size
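p53-null H1299 cells stably carrying temperature-sensitive p53-A138V and a BP100-luciferase reporter were pinned with compounds (4-point, 1:5 series) and held 24 hrs at 37 deg C. Luminescence was read 10 min after detection reagent.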
BRCA1 expr act – BRCA1 expression activation; MCF7-BRCA1-FFLuc reporter, luminescence, 48 h; response scale: scaled: vehicle 0%, 10 µM genistein 100%; Potency, µM (highest dose often 46.1 µM), hits mostly activators; 380,000 compounds, 1.1% hits; AID 624202; note: nearly all actives have a fitted effect of over 80% in size
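Activators of BRCA1 expression were detected as increased firefly luciferase luminescence in engineered MCF7 cells after 48 h compound incubation. Signals were scaled to genistein 10 microM as full activation.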
RGS4 inhibitor – inhibitors of human regulator of G protein signaling 4 | P49798 | 390,000 compounds, 0.039% hits | Potency, µM (doses to about 114 µM), hits mostly inhibitors | AID 504845 | Transcreener GDP fluorescence polarization, RGS4-accelerated GTP hydrolysis; note: nearly all actives have a fitted effect of over 75% in size
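MLSMR compounds (23 nl, pin-transferred) preincubated 10 min at room temperature with a 500nM (2x) first reagent, then RGS4 at 900nM (2x) plus Transcreener GDP mix added; fluorescence polarization (620/688 nm) read before and after 90 min at 30 °C.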
LDHA inh – LDHA (human) enzyme inhibition; purified LDHA, NADH/diaphorase-resazurin fluorescence; active compounds read low; P00338; activity change, % (values are at about 110 or 230 µM); AID 1347041; 480,000 compounds, 0.15% hits; in the data active = activity change below about -30%; inconclusive = mostly about -25% to -30%
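Human LDH5 (2 nM) was incubated with 0.06 mM NADH and 0.2 mM pyruvate for 5 min at room temperature in Tris pH 7.4. Remaining NADH was coupled through diaphorase/resazurin, and resorufin fluorescence was read at 0 and 20 min.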
Each line names hits and unclear results; the compound was inactive in the other large screens. Unless noted, calls come from the whole dose curve; as a rule, active = well fitted curve in the direction sought with a large enough effect; inconclusive = small, poorly fitted or top-dose-only effect, or another doubt; inactive = no such curve, though single readings can be large; an effect the other way counts as inactive or inconclusive.

COc1cc(OC)c(C2CC(=O)N3CN(c4ccc(C)cc4)CSC3=C2C#N)cc1OC (configuration not stated)	p53 reactivation inconclusive, BRCA1 expr act 6.3µM, RGS4 inhibitor inconclusive
CC(C)Cc1ccc(-c2ccc3nccn3c2)cc1	BRCA1 expr act 14µM (no result: p53 reactivation, RGS4 inhibitor)
COC(c1ccccc1)c1nnc(CCC(=O)N(C)CCOc2ccccc2)o1 (configuration not stated)	BRCA1 expr act inconclusive
CCN(CC)CCCNC(=O)c1ccc2c(=O)n(CCc3ccccc3)c(=O)[nH]c2c1	none (no result: p53 reactivation)
COc1cc(NC(=S)NC(=O)C(C)C)ccc1NC(=O)c1cc2ccccc2o1	none
C/C(=N/NC(=S)NC(C)C)c1ccc(C2CCCCC2)cc1	none (no result: PTHR1 ag, p53 reactivation, BRCA1 expr act, RGS4 inhibitor)
Fc1ccc(OCc2ncc(-c3ccccc3)o2)c(Br)c1	none (no result: PTHR1 ag, p53 reactivation, BRCA1 expr act, RGS4 inhibitor)
C1=CC2CC1CC2CN1CCN(Cc2ccccc2)CC1 (configuration not stated)	LDHA inh -31.6
Cc1ccccc1CN(C)CCc1ccccn1	LDHA inh -32
O=C(Nc1cc(Cl)ccc1Cl)c1cc([N+](=O)[O-])cc(Br)c1O	BRCA1 expr act inconclusive, LDHA inh -53.6 (no result: PTHR1 ag, p53 reactivation)
CCCCN1C(=O)C(CC(=O)Nc2ccc(F)c(F)c2)n2c1nc1ccccc12 (configuration not stated)	none (no result: PTHR1 ag, p53 reactivation, BRCA1 expr act, RGS4 inhibitor)
Cc1ccc2nc(-c3cccc(N)c3)[nH]c2c1	p53 reactivation inconclusive
O=C(O)c1ccc(C(F)(F)F)cn1	none (no result: PTHR1 ag, p53 reactivation, BRCA1 expr act, RGS4 inhibitor)
CCCCC/C=C\C/C=C\C/C=C\CC1OC1CCCC(=O)O (configuration not stated)	RGS4 inhibitor 38µM (no result: PTHR1 ag, p53 reactivation, BRCA1 expr act, LDHA inh)
Cc1nc2ccccc2nc1N/N=C/c1ccc(O)cc1	BRCA1 expr act 7.9µM
O=C(NCC1CCCCC1)c1ccc(F)cc1Cl	BRCA1 expr act 5.6µM
CCS(=O)(=O)N1CC(=O)N(c2ccc(C(C)C)cc2)C(C)(C(=O)NCc2ccc(F)cc2)C1 (configuration not stated)	none (no result: PTHR1 ag, p53 reactivation, BRCA1 expr act, RGS4 inhibitor)
Cc1ccc(-c2cc(C(=O)NCCN(C)C)c3cc(Br)ccc3n2)o1	none (no result: PTHR1 ag, p53 reactivation, BRCA1 expr act, RGS4 inhibitor)
O=C(O)c1cnc(-c2ccccc2)nc1Sc1ccc(Cl)cc1	none
O=C(CSc1ccc(Cl)cc1)Nc1ccccc1-c1nc(-c2ccccn2)no1	none (no result: PTHR1 ag, p53 reactivation, BRCA1 expr act, RGS4 inhibitor)
Cc1nn(-c2nc3ccccc3s2)c(C)c1Oc1ccccc1O	p53 reactivation 12.6µM, BRCA1 expr act inconclusive
O=C(Nc1cc(Cl)ccc1O)c1cc(-c2ccco2)on1	p53 reactivation inconclusive, BRCA1 expr act 6.3µM
COc1ccc(NC(=S)N2CCC(c3ccccc3)C2)cc1 (configuration not stated)	BRCA1 expr act 2.8µM
O=C(O)c1ccccc1NS(=O)(=O)c1cc([N+](=O)[O-])ccc1N/N=C/c1ccsc1	none (no result: PTHR1 ag, p53 reactivation, BRCA1 expr act, RGS4 inhibitor)
COc1ccc(NC(=O)c2ccc3c(c2)N(C)CCS3)cc1	BRCA1 expr act 10µM (no result: p53 reactivation)
Cc1nn(-c2ccccn2)c(C)c1Oc1ccccc1O	p53 reactivation inconclusive
N#Cc1ccccc1S(=O)(=O)N1CCN(CC(O)CN2CCOCC2)CC1 (configuration not stated)	LDHA inh -45
O=C(Cn1cnc2sccc2c1=O)N1N=C(c2ccc(Cl)cc2)CC1c1ccco1 (configuration not stated)	none (no result: PTHR1 ag, p53 reactivation, BRCA1 expr act, RGS4 inhibitor)
O=c1c2ccccc2sn1-c1ccccc1F	LDHA inh -52 (no result: p53 reactivation, RGS4 inhibitor)
CC(C)NC(=O)c1ccc(-c2ccccc2C(F)(F)F)o1	BRCA1 expr act 11µM
COc1ccc(Cl)cc1S(=O)(=O)Nc1c(N2CCCC2)c2ccccc2oc1=O	none (no result: PTHR1 ag, p53 reactivation, BRCA1 expr act, RGS4 inhibitor)
Cc1ccc(C(=O)Nc2ccc(N3CCN(C)CC3)cc2)cc1	BRCA1 expr act 1.3µM
Nc1ccc(CCc2nc3ccccc3o2)cc1	BRCA1 expr act 2.8µM
CCCNc1nc2ccccc2nc1C(C#N)S(=O)(=O)c1ccc(Cl)cc1 (configuration not stated)	none (no result: PTHR1 ag, p53 reactivation, BRCA1 expr act, RGS4 inhibitor)
Cc1cccc(-c2noc(-c3ccccc3C(=O)NCC3CCCO3)n2)c1 (configuration not stated)	BRCA1 expr act 6.31µM
Cc1ccc(-c2csc(=S)n2CC(=O)O)cc1	none (no result: PTHR1 ag, p53 reactivation, BRCA1 expr act, RGS4 inhibitor)
Cc1ccc(C(=O)NC2CCCc3ccccc32)c(C)c1 (configuration not stated)	none (no result: PTHR1 ag, p53 reactivation, BRCA1 expr act, RGS4 inhibitor)
COc1ccc(SCCC(=O)OCc2ccc(C#N)cc2)cc1	none (no result: PTHR1 ag, p53 reactivation, BRCA1 expr act, RGS4 inhibitor)
COC(=O)c1ccc(/C=N/NC(=O)c2cccc(F)c2)cc1	BRCA1 expr act 10µM
Cc1ccc(-c2noc(CSc3ccccc3)n2)cc1	p53 reactivation inconclusive, BRCA1 expr act inconclusive
COc1ccc(N2CSC3=C(C#N)C(c4cc(OC)c(OC)cc4OC)CC(=O)N3C2)c(OC)c1 (configuration not stated)	RGS4 inhibitor inconclusive
CCCCc1nc2ccccc2c(NC(=O)CNC(C)(C)C)c1CCC	LDHA inh inconclusive (no result: p53 reactivation)
Cc1csc(NC(=O)Cc2ccccc2Cl)n1	BRCA1 expr act 10µM
NC(=O)c1ccc(-c2nc(CSc3ccc4c(c3)OCCCO4)cs2)cc1	none (no result: PTHR1 ag, p53 reactivation, BRCA1 expr act, RGS4 inhibitor)
